# Test results reported in PubChem BioAssay.
# Calls of active or inactive are those of the source.
# Experiments:
# [1] = tested on: Plasmodium falciparum Sir2 (PF13_0152, Sir2A); experiment: Plasmodium falciparum Sir2A binding compounds – biochemical, small-molecule microarray, 635 nm fluorescence, primary screen (AID 1098); details: fluorescence 635 nm, higher = more signal;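 further: score merges spot fluorescence intensity with its signal-to-noise ratio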
# [2] = probe aDKK1 binding to arrayed compounds – biochemical, biotinylated probe, 635/667 nm fluorescence, primary screen (AID 1099); details: small-molecule microarray, higher = more signal;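 further: score merges 667nm spot fluorescence with signal to noise across triplicate slides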
# [3] = probe aCHRDL2 binding to arrayed compounds – biochemical, biotinylated probe, 635/667 nm fluorescence, primary screen (AID 1100); details: small-molecule microarray, higher = more signal
# [4] = change in splice reporter luminescence, either direction, cell-based, HEK293, spliceosome inhibition project, primary screen (AID 1101); details: HEK293 splicing luciferase reporter, 24 h, higher = more signal, called active from +8 up or from −8 down;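 further: HEK293 cells carrying a splicing-competent luciferase reporter gene; test concentration not given here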
# [5] = biological target: Fibroblast growth factor 10 (Homo sapiens) (UniProt O15520); experiment: compounds binding fibroblast growth factor 10 – biochemical, small-molecule microarray, 635 nm fluorescence, primary screen (AID 1102); details: FGF10 binding, fluorescence 635 nm, higher = more signal
# [6] = tested on: glycogen synthase kinase-3 (GSK3A per assay name; protocol says GSK3B); experiment: compounds binding glycogen synthase kinase-3 – biochemical, small-molecule microarray, 635 nm fluorescence, GSK3A, primary screen (AID 1103); details: fluorescence 635 nm, higher = more signal; further: the record names both GSK3A and GSK3B
# [7] = biological target: Epidermal growth factor receptor (Homo sapiens) (UniProt P00533); experiment: compounds binding epidermal growth factor receptor – biochemical, small-molecule microarray, 635 nm fluorescence, primary screen (AID 1104); details: EGFR binding, higher = more signal;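 further: score merges 667 nm emission intensity with spot signal to noise over triplicate slides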
# [8] = biological target: Follistatin-related protein 3 (Homo sapiens) (UniProt O95633); experiment: compounds binding follistatin-related protein 3 – biochemical, small-molecule microarray, 635 nm fluorescence, primary screen (AID 1105); details: FSTL3 binding, higher = more signal;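 further: score merges emission near 667 nm and signal to noise per printed spot across three slides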
# [9] = biological target: Dickkopf-related protein 1 (Homo sapiens) (UniProt O94907); experiment: small molecules binding DKK1 protein – biochemical, small-molecule microarray, 635 nm fluorescence scan, primary screen (AID 1106); details: higher = more signal;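 further: score merges emission near 667 nm with signal to noise over three replicate slides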
# [10] = tested on: Inhibin beta A chain (activin A); experiment: small molecules binding activin A – biochemical, small-molecule microarray, 635 nm fluorescence scan, primary screen (AID 1107); details: INHBA, higher = more signal;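 further: mouse activin A protein probed at 4.33 µg/mL on printed slides; score merges bound-protein fluorescence near 667 nm with spot signal-to-noise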
# [11] = tested on: Human papillomavirus type 1a protein E7 (residues 44-93); experiment: small molecules binding HPV E7 44-93 – biochemical, small-molecule microarray, residues 44-93, 635 nm fluorescence, primary screen (AID 1108); details: fluorescence 635 nm, higher = more signal;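 further: E7 fragment applied at 1 µg/mL in TBST for 1 h at 4 C; score combines spot fluorescence with its signal to noise ratio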
# [12] = hepatitis C replication reporter changes, two-sided – Huh7 cells, luciferase reporter, HCV replication inhibitor project, primary screen (AID 1109); details: Huh7 HCV replicon luciferase reporter, 48 h; higher = more signal;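 further: huh7 hepatoma cells harbouring a luciferase neomycin HCV replicon reporter; luciferase luminescence as measure of HCV replicon replication; test concentration not given here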
# [13] = biological target: Left-right determination factor 2 (Homo sapiens) (UniProt O00292); experiment: small molecules binding LEFTY2 protein – biochemical, small-molecule microarray, 635 nm fluorescence scan, primary screen (AID 1110); details: higher = more signal
# [14] = biological target: Calmodulin-1 (Homo sapiens) (UniProt P0DP23); experiment: small molecules binding calmodulin-1 with EGTA – biochemical, small-molecule microarray, Cy5-labelled CALM1, profiling panel (AID 1111); details: Cy5-CALM1 binding fluorescence, higher = more signal;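 further: labelled calmodulin applied in Tris saline Tween buffer holding calcium plus EGTA and DTT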
# [15] = biological target: Calmodulin-1 (Homo sapiens) (UniProt P0DP23); experiment: small molecules binding Ca-loaded calmodulin-1 – biochemical, small-molecule microarray, Cy5-labelled CALM1, plus calcium, artefact control for SMM control-protein annotation, profiling panel (AID 1112); details: Cy5-CALM1 binding fluorescence, higher = more signal;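 further: score merges spot fluorescence with signal to noise from triplicate slides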
# [16] = probe aWnt5a binding to arrayed compounds – biochemical, biotinylated probe, 635/667 nm fluorescence, primary screen (AID 1113); details: small-molecule microarray, higher = more signal;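 further: score merges 667 nm fluorescence intensity with signal-to-noise per printed feature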
# [17] = probe aShh binding to arrayed compounds – biochemical, biotinylated probe, 635/667 nm fluorescence, primary screen (AID 1114); details: small-molecule microarray, higher = more signal;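 further: probe is biotin-labelled aShh protein from a stem cell growth factor screen; measures binding of labelled protein to compounds printed on the slide; score merges feature fluorescence at 667 nm with signal-to-noise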
# [18] = probe aNog binding to arrayed compounds – biochemical, biotinylated probe, 635/667 nm fluorescence, primary screen (AID 1115); details: small-molecule microarray, higher = more signal;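 further: probe is biotinylated aNog protein used at 0.15 µg/mL for 1 h at 4 C; z-score combines 667 nm fluorescence of each spot with its signal to noise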
# [19] = biological target: Torsin-1A-interacting protein 1 (Homo sapiens) (UniProt Q5JTV8); experiment: compound microarray binding of lysate hLAP1 – cell lysate, small-molecule microarray, COS7 lysate, 635/667 nm fluorescence, primary screen (AID 1116); details: 635 nm fluorescence, higher = more signal
# [20] = biological target: Alpha-bungarotoxin (Bungarus multicinctus) (UniProt P60615); experiment: compounds binding labelled alpha-BTX control protein – biochemical, small-molecule microarray, Alexa647 label, 635/667 nm fluorescence, artefact control for SMM control protein annotation, profiling panel (AID 1117); details: alpha-BTX-A647 binding fluorescence, higher = more signal
# Chain of Alpha-bungarotoxin (Bungarus multicinctus) (P60615 whole entry, looked up): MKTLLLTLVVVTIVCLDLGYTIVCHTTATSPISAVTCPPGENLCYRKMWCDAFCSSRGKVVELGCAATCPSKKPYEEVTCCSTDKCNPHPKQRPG
# Chain of Fibroblast growth factor 10 (Homo sapiens) (O15520 whole entry, looked up): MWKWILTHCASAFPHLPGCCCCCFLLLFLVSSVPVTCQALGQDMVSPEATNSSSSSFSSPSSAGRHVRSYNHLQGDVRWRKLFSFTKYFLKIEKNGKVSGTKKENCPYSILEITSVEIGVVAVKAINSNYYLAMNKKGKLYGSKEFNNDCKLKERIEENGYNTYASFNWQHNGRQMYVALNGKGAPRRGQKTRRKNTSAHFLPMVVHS
# Chain of Left-right determination factor 2 (Homo sapiens) (O00292 whole entry, looked up): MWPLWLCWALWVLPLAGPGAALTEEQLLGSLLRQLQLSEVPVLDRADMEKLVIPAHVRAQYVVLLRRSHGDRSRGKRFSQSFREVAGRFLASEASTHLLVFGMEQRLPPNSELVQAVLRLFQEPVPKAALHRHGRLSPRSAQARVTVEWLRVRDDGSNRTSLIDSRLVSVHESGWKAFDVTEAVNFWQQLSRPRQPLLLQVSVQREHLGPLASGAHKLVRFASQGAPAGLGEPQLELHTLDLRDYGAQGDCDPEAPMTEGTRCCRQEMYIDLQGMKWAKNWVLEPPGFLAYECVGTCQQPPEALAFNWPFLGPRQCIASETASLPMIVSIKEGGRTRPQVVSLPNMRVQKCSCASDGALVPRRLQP
# Chain of Torsin-1A-interacting protein 1 (Homo sapiens) (Q5JTV8 whole entry, looked up): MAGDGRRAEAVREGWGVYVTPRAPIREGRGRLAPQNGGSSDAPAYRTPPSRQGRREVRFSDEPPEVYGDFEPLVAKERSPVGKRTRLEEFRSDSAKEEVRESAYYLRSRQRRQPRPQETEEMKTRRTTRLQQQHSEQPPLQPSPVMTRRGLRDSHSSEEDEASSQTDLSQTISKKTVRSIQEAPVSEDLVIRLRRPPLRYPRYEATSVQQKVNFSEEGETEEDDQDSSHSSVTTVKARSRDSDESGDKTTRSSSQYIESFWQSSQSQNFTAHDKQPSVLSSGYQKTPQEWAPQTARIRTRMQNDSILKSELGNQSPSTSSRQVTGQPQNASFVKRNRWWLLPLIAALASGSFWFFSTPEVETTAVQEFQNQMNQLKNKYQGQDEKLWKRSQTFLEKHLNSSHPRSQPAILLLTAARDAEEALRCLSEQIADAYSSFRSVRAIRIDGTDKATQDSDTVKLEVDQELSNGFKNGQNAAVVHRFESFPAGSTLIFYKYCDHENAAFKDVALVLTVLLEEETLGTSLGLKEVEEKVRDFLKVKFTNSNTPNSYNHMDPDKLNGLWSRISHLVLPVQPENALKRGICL
# Chain of Epidermal growth factor receptor (Homo sapiens) (P00533 whole entry, looked up): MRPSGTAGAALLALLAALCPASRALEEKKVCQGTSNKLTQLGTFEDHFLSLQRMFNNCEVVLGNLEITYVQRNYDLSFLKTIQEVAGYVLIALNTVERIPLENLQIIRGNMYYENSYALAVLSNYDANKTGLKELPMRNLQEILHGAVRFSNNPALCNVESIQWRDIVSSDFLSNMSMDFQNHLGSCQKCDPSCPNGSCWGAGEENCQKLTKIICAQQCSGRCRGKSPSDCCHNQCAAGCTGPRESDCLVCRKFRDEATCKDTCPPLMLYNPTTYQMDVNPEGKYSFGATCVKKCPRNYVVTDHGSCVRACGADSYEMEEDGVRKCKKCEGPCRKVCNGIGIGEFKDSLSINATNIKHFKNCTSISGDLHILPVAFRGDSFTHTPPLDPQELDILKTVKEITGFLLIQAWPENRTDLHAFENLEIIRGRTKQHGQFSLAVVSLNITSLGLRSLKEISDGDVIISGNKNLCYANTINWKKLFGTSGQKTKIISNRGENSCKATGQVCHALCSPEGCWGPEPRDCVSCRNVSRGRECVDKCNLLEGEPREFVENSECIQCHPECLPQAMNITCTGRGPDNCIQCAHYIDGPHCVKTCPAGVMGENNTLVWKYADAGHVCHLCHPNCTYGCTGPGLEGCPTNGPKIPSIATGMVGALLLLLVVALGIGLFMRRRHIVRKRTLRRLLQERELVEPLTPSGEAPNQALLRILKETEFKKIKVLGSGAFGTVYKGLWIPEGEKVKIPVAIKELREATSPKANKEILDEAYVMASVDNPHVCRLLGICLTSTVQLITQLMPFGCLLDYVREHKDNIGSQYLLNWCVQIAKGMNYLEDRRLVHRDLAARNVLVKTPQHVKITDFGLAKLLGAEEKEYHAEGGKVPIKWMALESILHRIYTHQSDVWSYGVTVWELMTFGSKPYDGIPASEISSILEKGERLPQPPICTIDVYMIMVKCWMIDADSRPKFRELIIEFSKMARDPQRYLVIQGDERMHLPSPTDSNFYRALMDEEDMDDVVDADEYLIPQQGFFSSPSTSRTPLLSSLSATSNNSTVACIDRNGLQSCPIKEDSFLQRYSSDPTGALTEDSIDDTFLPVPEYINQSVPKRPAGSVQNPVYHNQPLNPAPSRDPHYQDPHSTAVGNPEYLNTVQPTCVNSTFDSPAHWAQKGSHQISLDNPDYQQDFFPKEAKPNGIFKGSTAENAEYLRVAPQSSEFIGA
# Chain of Dickkopf-related protein 1 (Homo sapiens) (O94907 whole entry, looked up): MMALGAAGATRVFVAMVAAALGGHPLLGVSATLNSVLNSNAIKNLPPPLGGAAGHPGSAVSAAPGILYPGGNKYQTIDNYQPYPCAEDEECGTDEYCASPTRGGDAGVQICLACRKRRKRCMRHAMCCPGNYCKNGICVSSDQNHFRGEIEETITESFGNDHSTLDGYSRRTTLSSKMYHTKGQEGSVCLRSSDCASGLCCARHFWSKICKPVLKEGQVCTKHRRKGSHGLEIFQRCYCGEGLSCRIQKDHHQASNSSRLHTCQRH
# Chain of Follistatin-related protein 3 (Homo sapiens) (O95633 whole entry, looked up): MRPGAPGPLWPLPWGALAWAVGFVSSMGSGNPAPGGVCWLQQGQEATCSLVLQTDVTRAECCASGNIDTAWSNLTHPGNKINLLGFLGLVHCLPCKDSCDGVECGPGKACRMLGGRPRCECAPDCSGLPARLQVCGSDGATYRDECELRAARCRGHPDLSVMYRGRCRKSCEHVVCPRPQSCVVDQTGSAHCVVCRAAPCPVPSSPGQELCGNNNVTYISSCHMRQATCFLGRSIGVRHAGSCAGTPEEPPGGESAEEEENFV
SMILES,composite z-score [1],composite z-score [2],composite z-score [3],z-score [4],composite z-score [5],composite z-score [6],composite z-score [7],composite z-score [8],composite z-score [9],composite z-score [10],composite z-score [11],z-score [12],composite z-score [13],composite z-score [14],composite z-score [15],composite z-score [16],composite z-score [17],composite z-score [18],composite z-score [19],composite z-score [20]
Cc1ccc(C(C)CC(O)C2C=CC3C(=O)N(c4ccccc4)C(=O)C3N2Nc2ccc([N+](=O)[O-])cc2)o1 (stereo not given),0.883,-0.199,0.904,0.907 (inactive),0.938,1.27,0.152,0.904,0.0201,0.77,1.41,-0.212,0.135,1.17,-0.284,-0.0792,-0.229,0.437,0.866,1.3
CCOC(=O)C1=CCC(c2ccccc2)N(S(=O)(=O)CC[Si](C)(C)C)C1 (stereo not given),-0.285,-0.264,-0.534,0.191 (inactive),-0.887,-0.157,-0.458,-0.736,-0.214,1.24,-0.312,-0.327,-0.262,-0.0436,0.0045,-0.208,-0.262,-0.338,-0.28,0.115
CCN(CC)c1ccc(N2CC=CC34O[C@@H]5/C=C\CCCOC(=O)C5[C@H]3C(=O)N(CCO)[C@@H]4C2=O)cc1 (stereo not given in full),1.1,-0.221,0.63,-0.375 (inactive),-1.12,-0.404,-1.28,-0.957,-1.14,0.0809,-0.0422,-0.684,-0.85,-0.557,0.172,-0.113,-0.0769,-0.406,-0.233,-0.259
C=CCN(Cc1ccccc1)C(=O)C(c1cccs1)N(CCOCCO)C(=O)/C=C\C(=O)O (stereo not given),0.342,0.179,0.251,-1.62 (inactive),-2.23,-0.869,-2.04,-1.27,-2.6,-2.43,-0.762,0.448,-2.24,-0.512,0.446,-0.256,-0.0035,-0.0712,-1.45,-1.82
Cc1ccc(S[C@]2(C(=O)NCC(C)C)CC(=O)N(Cc3cc(C(F)(F)F)cc(C(F)(F)F)c3)[C@@H]2c2ccc(CO)cc2I)cc1,-0.313,0.75,1.39,-0.0957 (inactive),-0.755,-1.16,-1.78,-0.615,-2.14,0.923,0.133,-1.01,-2.48,-0.571,0.0903,-0.166,0.108,0.225,0.116,-1.05
